For 65 molecules, INHIBITION results are on record in ChEMBL document CHEMBL4513216, “Probing the Open Global Health Chemical Diversity Library for Multistage-Active Starting Points for Next-Generation Antimalarials” (ACS Infect Dis, 2020).

Among all 65,000 compounds or so, about 2,100 (3.2%) showed an effect of 50% or more. The median lay at about -52%. Many of the other results were omitted from the sample, so strong results are more common in it than they were.

This experiment concerns Plasmodium falciparum. Put plainly: Screen against P. falciparum Asexual Blood Stage (ABS), at 5uM. In kind it is functional, Dd2. The conditions noted are these: tested at 5 uM.
Turning to `C[C@@H]1CN(c2nc(N)nc3c2CCC3)C[C@]1(C)O`, the INHIBITION is on record as -48.4%.

Regarding `c1cc(N2CCSCC2)ccc1CNc1cncc2nnnn12`, the INHIBITION came out at -119%.

In the case of `CCOc1cc(CN(C)CCC(=O)OC)ccc1OC(F)F`, the INHIBITION is on record as -133%.

Turning to `CC(=O)N1CCO[C@@H]2CN(S(=O)(=O)C3CC3)C[C@@H]2C1`, the INHIBITION was -114%.

For `CCN1CCn2c(C)cnc2C12CCN(C(=O)C(C)C)CC2`, the INHIBITION was -51.6%.

For `O=C(c1cccnc1O)N1CCN(Cc2ccccc2F)CC1`, the INHIBITION is recorded as -14.3%.

In the case of `CC(C)N(C)[C@@H]1CCN(S(C)(=O)=O)[C@H]1Cc1ccccc1`, the INHIBITION is recorded as 54.9%.

As for `CC1=N[C@@]2(CC[C@@H]3CN(Cc4ccccc4F)C[C@@H]32)C(=O)N1CC1CC1`, the INHIBITION worked out at 67.6%.

Take `Cc1ccc(C(C(=O)NCCc2nc(C)cc(C)n2)N(C)C)cc1` (stereo not given): the INHIBITION is listed as -102%.

As to `CNc1nc2cn(C3CCCC3)c(=O)c-2c[nH]1`, the INHIBITION is -45.905%.

In the case of `Cn1ccnc1CN1CCC2(COCCN(Cc3ccsc3)C2)C1` (stereo not given), the INHIBITION amounted to 52%.

Turning to `Cc1n[nH]cc1CNC(=O)Nc1cccc(OCC(F)(F)F)c1`, the INHIBITION is given as -31.6%.

In the case of `Nc1cc(-c2cc(O)cc(C(=O)O)c2)c2cc[nH]c2n1`, the INHIBITION was found to be -9.72%.

As to `CCn1nc(C)c(CN2CCC(c3ccn[nH]3)C2)c1C` (stereo not given), the INHIBITION is recorded as -30.2%.

`Cn1cc(Cl)cc1C(=O)N1CCCN(Cc2ccccc2)CC1`: the INHIBITION is 50.9%.

`Cc1ncc(CN2CCCC2)c2cc(C(=O)c3ccc(Br)cc3)oc12`: the INHIBITION is on record as 67.5%.

Regarding `COCCN1CCCC(c2nccnc2-c2cccc(Cl)c2)C1` (stereo not given), the INHIBITION stood at 62.9%.

Consider `O=C1N(Cc2ccccc2F)CCCC12CCN(C1CCSCC1)C2` (stereo not given), for which the INHIBITION is on record as 34.2%.

Turning to `Cc1noc(C2CCN(C(=O)c3ccc(NC4CC4)nc3)CC2)n1`, the INHIBITION was found to be -9.68%.

Turning to `COc1c(CNC2CCc3c(F)cccc32)c(C)nn1C` (stereo not given), the INHIBITION is -21.6%.

As to `Cn1cc(NC(=O)N2CCC(OCc3ccccc3)CC2)ccc1=O`, the INHIBITION is 43.6%.

Turning to `CCn1c(C2CCNCC2)nn(Cc2ccc(C(=O)NC)o2)c1=O`, the INHIBITION was -72.6%.

As for `COCCN1CCOCC12CCN(C(=O)c1c[nH]c3ccccc13)CC2`, the INHIBITION is given as -122%.

Consider `c1ccc(-n2nnnc2CNCC2CCCN2c2cccnn2)cc1` (stereo not given), for which the INHIBITION came to -59.9%.

On to `CCN(CC)S(=O)(=O)N1C[C@@H](O)[C@H](Oc2cccc(F)c2)C1`, for which the INHIBITION is -6.79%.

Turning to `CCOc1cccc2c1OCC(=O)N(c1ccc3c(c1)OCCO3)C2`, the INHIBITION came to -105%.

In the case of `CC(=O)N1CC[C@H](c2nc3cc(C)ccc3o2)C1`, the INHIBITION is reported as -68.8%.

With `CCOCC(=O)N1Cc2nnn(C)c2C(COCc2ccccn2)C1` (stereo not given), the INHIBITION is listed as -123%.

As to `c1csc(C(CNCc2cccc3c2OCO3)N2CCOCC2)c1` (stereo not given), the INHIBITION is on record as 40.2%.

`O=C(Nc1cnn(COc2ccc(F)cc2Cl)c1)C1CC1`: the INHIBITION is 67.2%.

Consider `Cn1ccnc1C(=O)N1CCC2(CCCN2CC2CC2)CC1`, for which the INHIBITION amounted to -104%.

With `CC(NCc1cccs1)c1ccc(OCc2nccn2C)cc1` (stereo not given), the INHIBITION is on record as -50.1%.

Turning to `CN(Cc1ccccn1)C(CO)c1cccc(Br)c1` (stereo not given), the INHIBITION was -68.3%.

For `COc1cccc(-c2n[nH]cc2CNCC2CCS(=O)(=O)C2)c1` (stereo not given), the INHIBITION was -48.5%.

`Cc1ccc(NC2CCN(C(=O)c3ccc(C)o3)CC2)nn1`: the INHIBITION came to 53.6%.

On to `COCCCC1CCCN(Cc2c(C)ccc3ncccc23)C1` (stereo not given), for which the INHIBITION is given as 37.2%.

Turning to `CN(C)c1ccc(CN(CCCn2ccnc2)Cc2c[nH]cn2)cc1`, the INHIBITION was 79.8%.

Take `COc1cccc(F)c1CN1CCC(c2nc(C)cc(C)n2)C1` (stereo not given): the INHIBITION is given as 23.3%.

As to `COc1ccc(Oc2ncccc2C(F)(F)F)cc1CN1CCCC1`, the INHIBITION is given as 32.5%.

On to `N#Cc1ccccc1CN1C[C@@H]2CC[C@H]1CN(C(=O)c1cccnc1)C2`, for which the INHIBITION stood at -15.6%.

As to `CC1(C(=O)NCc2cccc(C(F)(F)F)c2)CCOCC1`, the INHIBITION is on record as -26.5%.

With `CC(C)(CNC1CCCN(Cc2ccccn2)C1)CN1CCOCC1` (stereo not given), the INHIBITION is listed as -82.2%.

For the molecule `CC(C)CC(=O)NCC1CCC(C(c2ccccn2)N(C)C)CC1` (stereo not given), the INHIBITION is reported as -110%.

On to `CNc1nc(N2CCN(C3CCCCC3)C(CCO)C2)nc2c1CCC2` (stereo not given), for which the INHIBITION is on record as -32.3%.

With `Cc1ccc2c(c1)C(NCc1nnc3n1CCCCC3)CCCO2` (stereo not given), the INHIBITION is listed as -74.6%.

Consider `NC(=O)CCC1CCCN(Cc2cnc(N3CCCCC3)nc2)C1` (stereo not given), for which the INHIBITION is recorded as -84.4%.

Take `c1ccc(CN2CCCC2)c(CNc2cncc3nnnn23)c1`: the INHIBITION is 61.4%.

In the case of `c1cc(-c2cn3nccc3nc2C2CCCCC2)nc(N2CCCC2)n1`, the INHIBITION is 3.54%.

On to `CN(CCc1ncnn1C1Cc2ccccc2C1)C1CCS(=O)(=O)C1` (stereo not given), for which the INHIBITION was -63.2%.

Turning to `CCC(C)C(=O)Nc1ccc(CCN2CCOCC2)cc1` (stereo not given), the INHIBITION is -81%.

For `Cc1noc(C)c1CN1CCC[C@]2(C[C@@H](Oc3ccccn3)CO2)C1`, the INHIBITION is recorded as -61.7%.

For the molecule `CNC(=O)C1CCC2(CCN(c3nncs3)CC2)CO1` (stereo not given), the INHIBITION is on record as -79.1%.

In the case of `COc1ccc2c(c1)C(=O)NC1(CC2)CCN(Cc2ccccc2)C1` (stereo not given), the INHIBITION was 64.7%.

For `Cn1cc(NC(=O)c2cccc(-n3cnnn3)c2)cn1`, the INHIBITION came to -36%.

Turning to `Cc1[nH]/c(=N\C(=O)c2csc(NC3CCCC3)n2)sc1C`, the INHIBITION is recorded as 50%.

In the case of `CC(C)c1cncnc1-c1cc(F)cc2c1OC(CN)C2` (stereo not given), the INHIBITION is listed as 29.4%.

Regarding `N#CC1(NC(=O)Cc2cc(Cl)c3c(c2)OCCO3)CCC1`, the INHIBITION was -75%.

Turning to `COCCNC(=O)c1cc(C(C)C)nc(N2CCCCC2)n1`, the INHIBITION is reported as -39.9%.

With `O=C(NCCc1ccn(-c2ccccc2)n1)N1CCCC(CO)C1` (stereo not given), the INHIBITION is reported as -78.9%.

`CC(c1nc(C2CC2)no1)N1CCc2c(ncn2C)C1` (stereo not given): the INHIBITION was -90.5%.

As to `Fc1ccc(-n2cccn2)c(CN2CCCCC2CCn2ccnc2)c1` (stereo not given), the INHIBITION was 7.69%.

Consider `Cc1noc(C)c1-c1cccc(CC2CCN(C(=O)c3cscn3)C2)n1` (stereo not given), for which the INHIBITION is reported as -100%.

As to `Cc1nc(C)c(C)c(N2CCC(NCCOc3ccccc3)CC2)n1`, the INHIBITION amounted to 63.1%.

As to `CC(C)Oc1ccccc1OCCN1C(=O)CCNC1=O`, the INHIBITION is recorded as -16.4%.

For the molecule `Cc1cccc(=O)n1CCC(=O)N1CC[C@](C)(O)[C@H](C)C1`, the INHIBITION is recorded as -97.5%.
